Bioassay records from PubChem.
In the library only some 5.4% were active in any assay of this set; here they are far more common.
VACV mCherry inh = inhibitors of vaccinia virus infection (mCherry reporter signal); Vaccinia virus mCherry reporter infection, fluorescence; Potency, µM (series often up to 36.5 µM), inactives show at the top dose activity change, negative = inhibition, most hits filed as inhibitors; 310,000 compounds, 0.63% hits; calls by dose curve; tested in A549 cells; further: nearly all actives have a fitted effect of over 35% in size
Vaccinia Venus = inhibitors of vaccinia virus (Venus reporter); Vaccinia virus Venus reporter expression, fluorescence; Potency, µM (series often up to 36.5 µM), for the others: at the highest dose activity change, negative = inhibition, most hits filed as inhibitors; 330,000 compounds, 0.46% hits; AID 720580; calls by dose curve; tested in A549 cells; further: nearly all actives have a fitted effect of over 30% in size
Sm TGR inh = blocks Schistosoma mansoni thioredoxin glutathione reductase | AID 485364 | 360,000 compounds, 3% hits | Q962Y6 | Potency, µM (highest dose often 114 µM), for the others: top-dose activity change, negative = inhibition, most hits filed as inhibitors | purified TGR, DTNB reduction, TNB absorbance 405 nm; active means well fitted inhibition curve with a large enough effect; inconclusive means small, poorly fitted or top-dose-only effect; inactive means no such curve, though single readings can be large or run the other way; further: nearly all actives have a fitted effect of over 60% in size
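TGR 20 nM + NADPH 100 uM (dispensed conc.), cpd preinc 15 min RT; start with NADPH (500 uM addition) then DTNB (15 mM addition). Kinetic TNB absorbance, 405 nm filter. Four-parameter Hill fit across titration.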
Lassa entry inh = Lassa virus entry inhibition | 300,000 compounds, 1.2% hits | AID 540256 | Potency, µM (doses to about 37.9 µM), without a hit: at the highest dose activity change, negative = inhibition, most hits filed as inhibitors | Lassa virus pseudotype entry inhibition, cell reporter; calls by dose curve; tested in HEK293 cells; further: nearly all actives have a fitted effect of over 50% in size
FMDV antiviral = antivirals against foot and mouth disease virus; FMDV antiviral cell-based qHTS; 410,000 compounds, 1.2% hits; Potency, µM (highest dose often 57.9 µM), for inactives: at the top dose activity change, negative = inhibition, usual class: inhibitors; calls by dose curve; tested in HEK293T cells; further: read-out not given here; nearly all actives have a fitted effect of over 45% in size
Marburg entry inh = inhibitors of Marburg virus binding or cell entry; Marburg virus pseudotyped entry inhibition, cell reporter; AID 540276; Potency, µM (top dose mostly 37.8 µM), for inactives: at the highest dose activity change, negative = inhibition, most hits filed as inhibitors; 300,000 compounds, 1.8% hits; calls by dose curve; tested in HEK293 cells
Numbers without * were called inactive; i = inactive; ? = inconclusive; nt = not tested or not shown; [ ] = remark or other dose. On the % scale 0 is the no-effect control and ±100 the full control effect; potency means the concentration at half of the fitted maximal effect.

SMILES	VACV mCherry inh	Vaccinia Venus	Sm TGR inh	Lassa entry inh	FMDV antiviral	Marburg entry inh
O=C1C[C@H](NCc2ccc3c(c2)OCO3)C(=O)N1Cc1ccc2c(c1)OCO2	nt	nt	nt	nt	nt	25.6%
COC(=O)C(=Cc1ccc(OCc2ccc([N+](=O)[O-])cc2)c(OC)c1)C(=O)OC	nt	-16.3%	-33.4%	?	?	?
O=C(NCCCCc1ccccc1)c1nn(-c2ccccc2)nc1CO	-1.4%	-4.5%	-1.2%	-18.2%[46.1 µM]	?	-8.5%[46.1 µM]
O=C(Nc1nc(-c2ccco2)c(-c2ccco2)s1)C1CC(=O)N(c2ccc3c(c2)OCCO3)C1 (configuration not stated)	-13.6%	6.4%	11.2µM*	-6.6%	?	-3.9%
COc1ccc2nc(Nc3nc(CSc4nc5ccccc5[nH]4)cc(=O)[nH]3)nc(C)c2c1	?	?	-9.7%	?	?	11.2µM*
CN(C)c1ccc(CNC2CC(C)(C)NC(C)(C)C2)cc1	-25.4%	-13.8%	-10.2%	11.6µM*	11.2%	?
O=C(CSCc1ccco1)c1ccc(Cl)s1	nt	nt	28.2µM*	nt	nt	-4.0%
Fc1ccc(-c2ncn(C3CCNCC3)c2-c2ccnc(Oc3ccccc3)n2)cc1	nt	nt	nt	6.28µM*	nt	nt
Oc1ccc(/C=N/N=C/c2ccc(O)c(O)c2)cc1O	?	-14.7%	?	?	4.2%	?
O=c1[nH]c2cc([N+](=O)[O-])ccc2c2ccccc12	-12.8%	-2.3%	nt	-0.4%	-6.9%	-16.8%
Cc1cc(NC(=S)Nc2cccnc2)ccc1Br	i	-19.7%	17.8µM*	1.8%[46.1 µM]	9.8%	10.8%[46.1 µM]
Cc1ccc(CN2C(=O)N/C(=C\c3ccc(N4CCOCC4)cc3)C2=O)cc1	?	?	-3.9%	0.0461µM*	-13.0%	8.2%
CC(C)C(=O)NC(c1ccc(Cl)cc1Cl)c1ccc2cccnc2c1O (configuration not stated)	nt	nt	?	nt	24.4%	nt
Oc1ccc(/C=N/Nc2cc(N3CCOCC3)nc(N3CCOCC3)n2)cc1	-18.5%	-26.0%	nt	-18.9%	nt	6.51µM*
COCCNC(=O)c1cccc(S(=O)(=O)N2CC3(C)CC2CC(C)(C)C3)c1 (configuration not stated)	i	-12.5%	79.4µM*	-15.6%	-7.8%	2.7%
COc1ccccc1NS(=O)(=O)c1ccc2oc(SCC(=O)N3CCNC3=O)nc2c1	nt	nt	-11.4%	nt	-26.9%	nt
O=S1(=O)c2ccccc2N=NN1Cc1cc(Cl)cc(Cl)c1	nt	nt	0.0%	nt	nt	-0.3%
CCS(=O)(=O)Nc1cc(C(=O)N2CCCN(C=O)CC2)c2c(c1)nc(-c1ccccc1)n2C	i	-14.7%	nt	nt	0.0%	nt
Cc1ccc2c(c1)-c1nc(-c3ccc4c(c3)NC(=O)CO4)cc(-c3ccc(F)cc3)c1CO2	-16.1%	-22.1%	2.8%	11.9%[46.1 µM]	-10.8%	2.3%[46.1 µM]
C=CCc1ccccc1OCC(O)CN1C(=O)c2ccccc2C1=O (configuration not stated)	-9.4%	-6.0%	-13.2%	5.8%	3.5%	0.1%
Cc1cc2c(c(=O)n1Cc1ccccc1)[C@H]1O[C@](c3ccsc3)(Cc3ccccc31)O2	nt	nt	nt	nt	nt	-11.9%[14.2 µM]
Cc1ccc(NC(=S)N2CCC(c3ccccc3)C2)c(Cl)c1 (configuration not stated)	-15.2%	-9.4%	17.1%	10µM*	2.5%	?
CCN(CC)S(=O)(=O)c1ccc2c(c1)nc(CCC(=O)Nc1cccc(C(F)(F)F)c1)n2CC	nt	?	8.0%	?	-9.9%	11.2µM*
COc1ccc(CNC(=O)c2cccn2-c2nnc(N3CCCC3)s2)c(OC)c1	-6.9%	-12.9%	2.4%	1.9%[46.1 µM]	2.2%	nt
CC(C)n1c(SCC(=O)Nc2nc3c(s2)CCCC3)nc2c1c(=O)n(C)c(=O)n2C	-3.6%	-1.8%	-16.4%	?	25.1µM*	?
COc1ccc2c(c1)OC(C)CN(CCNC(=O)C1CCOC1)C2 (configuration not stated)	-4.4%	7.4%	nt	nt	10.9%	nt
COc1cccc(/C=N/NC(=O)c2ccc(=O)[nH]n2)c1O	nt	nt	21.3%	nt	61.2%	nt
